From PubChem
Most compounds without a hit are left out; they make up all but 3.2% or so of the library.
S16 F2sN tox – S16 Schwann cell cytotoxicity | S16 Pmp22-F2sN Schwann cells viability, CellTiter-Glo, 24 h | Potency, µM (series often up to 57.5 µM), for inactives: top-dose activity change, negative = cytotoxicity, usual class: cytotoxic | 43,000 tested, 0.48% active; further: potency means the concentration at half of the fitted maximal effect; on the % scale 0 is the no-effect control and ±100 the full control effect; nearly all actives have a fitted effect of over 65% in size
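Luminescence from CellTiter-Glo, read by CCD camera after a 15 min room-temperature incubation, served as the viability signal. Reporter Schwann cells (S16 Pmp22-F2sN) had been treated with pin-transferred compounds for 24 h at 37C.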
PMP22 txn prim – modulators of PMP22 gene transcription in S16 Schwann cells; S16 Pmp22-F2sN Schwann cells (luciferase reporters placed in the Pmp22 gene), FLuc/NLuc coincidence luminescence, 24 h; Potency, µM (top dose mostly 57.5 µM), without a hit: at the highest dose activity change, negative = inhibition, hits mostly inhibitors; 43,000 tested, 2% active; active means clear falling dose curves in both reporters; inconclusive means both reporters move, but less clearly or upward; inactive means either reporter flat; the % is the NLuc reporter signal; further: potency means the concentration at half of the fitted maximal effect; on the % scale 0 is the no-effect control and ±100 the full control effect
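Luminescent read-out of sequential FLuc and NLuc signals from a reporter embedded in the Pmp22 3' UTR of S16 Schwann cells, taken after 24 h compound exposure at 37C; compounds reducing both signals score as inhibitors of expression.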
pS6 MEF inh – reduces mTORC1 signaling in Tsc2 and p53 null MEF cells. 44,000 tested, 0.78% active. Potency, µM (highest dose often 38.3 µM), for the others: at the highest dose activity change, negative = inhibition, actives largely listed as inhibitors. AID 493208. Tsc2-/- p53-/- MEF, phospho-rpS6 immunofluorescence/PI, 24 h;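 further: potency means the concentration at half of the fitted maximal effect; plate controls were DMSO for no effect and rapamycin for full effect; nearly all actives have a fitted effect of over 50% in size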
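Readout is phospho-S6 Alexa 488 signal normalized to PI per well, reported as % active cells with thresholds set from rapamycin (7.5 nM) and DMSO controls. Cells: Tsc2-/-, p53-/- MEFs, 24 hrs compound at 37 C; PI cell number serves as viability.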
p53null 39C tox – selectivity test: cytotoxicity in p53 null cells, nonpermissive temperature. H1299 p53-null (neo) cells, 39C, ATPlite viability, 24 h. Potency, µM (highest dose often 46.1 µM), without a hit: at the highest dose activity, negative = cell killing, usual class: cytotoxic. 55,000 tested, 0.97% active;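 further: potency means the concentration at half of the fitted maximal effect; 0% = DMSO only and -100% = full killing by 100 µM tamoxifen; nearly all actives have a fitted effect of over 50% in size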
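ATP-luminescence viability readout (ATPlite, 20 min RT) after 24 hr compound treatment at 39C of H1299-neo or H1299-p53A138V cells; titration up to 46 uM; normalized to DMSO and 100 uM tamoxifen; Hill-fit AC50.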
p53null 32C tox – kills p53 null cells at the permissive temperature. Potency, µM (series often up to 46.1 µM), for the others: top-dose activity change, negative = cytotoxicity, actives largely listed as cytotoxic. H1299-neo p53 null cells, ATP luminescence, 24 h, 32C. 55,000 tested, 0.62% active. AID 903;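 further: potency means the concentration at half of the fitted maximal effect; 0% = DMSO only and -100% = full killing by 100 µM tamoxifen; nearly all actives have a fitted effect of over 55% in size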
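We seeded p53-null H1299-neo cells, incubated them overnight at 37C, and added compounds across a range up to 46 uM. After 24 hours at 32C, ATP reagent was applied for 20 min at room temperature and luminescence recorded.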
NLuc sat counter – NanoLuc enzyme inhibition artifact for PMP22 screen; shares compounds with PMP22 txn prim; Secreted NLuc enzyme (filtered S16 cell medium), Nano-Glo luminescence; Potency, µM (highest dose often 57.5 µM), for inactives: at the top dose activity change, negative = inhibition, most hits filed as inhibitors; 690 tested, 4% active; further: potency means the concentration at half of the fitted maximal effect; on the % scale 0 is the no-effect control and ±100 the full control effect
NLuc Km counter – NanoLuc inhibition at Km substrate, PMP22 artifact check | shares compounds with PMP22 txn prim | secreted NLuc enzyme, coelenterazine luminescence, Km conditions | Potency, µM (top dose mostly 57.5 µM), without a hit: top-dose activity change, negative = inhibition, hits mostly inhibitors | 690 tested, 5% active; further: potency means the concentration at half of the fitted maximal effect; on the % scale 0 is the no-effect control and ±100 the full control effect
FLuc ctr PMP22 – inhibits firefly luciferase, PMP22 counter-screen | purified P. pyralis FLuc, luminescence, 10 min | AID 1508640 | 690 tested, under 10 active | shares compounds with PMP22 txn prim | Potency, µM (series often up to 57.5 µM), for inactives: at the top dose activity, negative = inhibition, hits mostly inhibitors; further: % of control where 0% means no effect
Target sequence (P08659 whole entry, looked up): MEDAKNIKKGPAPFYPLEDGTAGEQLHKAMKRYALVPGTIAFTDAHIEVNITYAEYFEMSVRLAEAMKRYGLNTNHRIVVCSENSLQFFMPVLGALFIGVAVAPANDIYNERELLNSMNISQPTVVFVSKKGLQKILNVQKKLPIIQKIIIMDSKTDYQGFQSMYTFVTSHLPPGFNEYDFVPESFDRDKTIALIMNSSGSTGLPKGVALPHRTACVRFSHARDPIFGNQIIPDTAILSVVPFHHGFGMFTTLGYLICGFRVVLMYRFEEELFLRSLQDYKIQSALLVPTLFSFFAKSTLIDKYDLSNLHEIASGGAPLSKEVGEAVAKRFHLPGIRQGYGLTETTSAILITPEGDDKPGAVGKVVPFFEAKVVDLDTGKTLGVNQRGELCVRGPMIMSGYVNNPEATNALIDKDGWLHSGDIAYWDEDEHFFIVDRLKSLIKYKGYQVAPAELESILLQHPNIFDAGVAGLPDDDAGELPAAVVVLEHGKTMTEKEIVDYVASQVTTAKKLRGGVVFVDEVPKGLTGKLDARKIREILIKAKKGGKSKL
S16 F2sN tox cnf – S16 Schwann cell cytotoxicity, confirmatory; shares compounds with PMP22 txn prim; S16 Schwann cells viability, CellTiter-Glo ATP luminescence, 24 h; Potency, µM (top dose mostly 57.5 µM), for the others: top-dose activity change, negative = viability loss, most hits filed as cytotoxic; 690 tested, 7% active; AID 1508641; further: potency means the concentration at half of the fitted maximal effect; on the % scale 0 is the no-effect control and ±100 the full control effect
PMP22 txn conf – confirmation of modulators of PMP22 gene transcription in S16 cells. AID 1508646. S16 Schwann cells Pmp22-F2sN, dual luciferase, 24 h. 690 tested, 22% active. shares compounds with PMP22 txn prim. Potency, µM (doses to about 57.5 µM), without a hit: top-dose activity change, negative = inhibition, usual class: inhibitors; active means clear falling dose curves in both reporters; inconclusive means both reporters move, but less clearly or upward; inactive means either reporter flat; the % is the FLuc reporter signal; further: potency means the concentration at half of the fitted maximal effect
PMP22 HiBiT cnf – rat PMP22 protein level modulation, confirmatory | shares compounds with PMP22 txn prim | S16 Schwann cells Pmp22-HiBiT, luminescence, 48 h | Potency, µM (top dose mostly 27.9 µM), without a hit: at the highest dose activity change, negative = inhibition, usual class: inhibitors | 95 tested, under 10 active | AID 1508647
Target sequence (P25094 whole entry, looked up): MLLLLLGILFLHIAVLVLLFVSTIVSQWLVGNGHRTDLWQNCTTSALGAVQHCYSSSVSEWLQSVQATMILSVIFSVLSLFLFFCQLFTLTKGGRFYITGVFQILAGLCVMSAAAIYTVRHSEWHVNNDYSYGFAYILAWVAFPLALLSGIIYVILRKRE
Active calls of the source: *; ? = inconclusive; / = no result shown. Unless noted, the call rests on the fitted dose curve; in most records, active means well fitted curve in the direction sought with a large enough effect; inconclusive means small, poorly fitted or top-dose-only effect, or another doubt; inactive means no such curve, though single readings can be large; an effect the other way counts as inactive or inconclusive.

SMILES | S16 F2sN tox | PMP22 txn prim | pS6 MEF inh | p53null 39C tox | p53null 32C tox | NLuc sat counter | NLuc Km counter | FLuc ctr PMP22 | S16 F2sN tox cnf | PMP22 txn conf | others
Cc1nc(NC(=O)c2cc(-n3cnnc3)ccc2Cl)ccc1Br | / | / | / | 2% | 0% | / | / | / | / | /
CCc1ccc(S(=O)(=O)c2c(C(=O)c3ccccc3)cnc3ccc(CC)cc23)cc1 | 5% | ? | -12% | 41% | 14% | / | / | / | / | /
Cn1nc(C(=O)NCc2ccccc2Cl)c2c1-c1ccccc1SC2 | 29% | -4% | 0% | 23% | -5% | / | / | / | / | /
Cc1cc(N2CCN(C)CC2)nc2ccc(NC(=O)Nc3ccc(Cl)cc3)cc12 | -26% | ? | 1% | -20% | -1% | / | / | / | / | /
CCCCNc1oc(-c2ccc(COc3ccccc3C)o2)nc1C#N | -22% | -12% | ? | ? | -12% | / | / | / | / | /
Cc1c(Cl)cccc1NC(=O)C1CCN(c2nc3ccccc3[nH]2)CC1 | 3% | -1% | 2% | 5% | -4% | / | / | / | / | /
Cc1ccccc1NC(=O)c1ccc(Cl)c(S(=O)(=O)N2CCCCCC2)c1 | ? | -53% | 9% | ? | 2% | / | / | / | / | /
CCN(CC)S(=O)(=O)c1ccc(C(=O)NCCSc2c(-c3ccc(OC)cc3)[nH]c3ccccc23)cc1 | -15% | 3µM* | -11% | 14% | 8% | -24% | 0% | -2% | -24% | -12%
Cc1ccc(-n2c(SCc3nc(-c4ccc(Cl)cc4)no3)nnc2-c2ccncc2)cc1 | ? | 13µM* | -20% | ? | 13% | -18% | ? | -3% | -7% | ?
CC(=O)c1ccc(N2CCN(S(=O)(=O)c3cc(-c4onc(C)c4C)ccc3C)CC2)cc1 | -15% | 10µM* | -14% | -19% | -10% | ? | ? | -1% | -9% | -18%
Cc1ccc(Cl)cc1N1CCN(CCCNc2ncnc3onc(-c4ccc(Cl)cc4)c23)CC1 | 4% | 14µM* | -2% | -2% | 0% | -7% | 7% | -9% | 5% | ?
Cc1ccc(-c2[nH]c3ccccc3c2SCCNC(=O)c2ccc(S(=O)(=O)N(C)C)cc2)cc1 | ? | ? | -12% | 4% | 20% | / | / | / | / | /
CCN1CCOC(=O)C1CC(=O)Nc1cc(Cl)ccc1C (configuration not stated) | ? | 11µM* | ? | / | / | -8% | 0% | -6% | ? | ?
COc1ccc(-c2cc(C(F)(F)F)nc(-n3nc(C(F)(F)F)cc3C)n2)cc1 | 7% | ? | ? | 6% | 1% | / | / | / | / | /
Cc1ccc(/C=C/c2onc(C)c2S(=O)(=O)N2CCC(C(=O)N3CCN(c4ccccc4F)CC3)CC2)cc1 | 9% | -17% | -4% | 1% | 2% | / | / | / | / | /
CCOC(=O)c1scc(-c2ccc(C)cc2)c1S(=O)(=O)Nc1cc(OC)ccc1OC | 18% | -17% | -2% | 3% | 11% | / | / | / | / | /
COC(=O)c1c(-c2ccc(Cl)cc2)noc1N1CCN(c2cccc(C(F)(F)F)c2)CC1 | ? | 5.4µM* | ? | 15% | -18% | -1% | -3% | 1% | ? | 16µM* | PMP22 HiBiT cnf=84%
O=C1CC(c2cccc(Cl)c2Cl)c2cc3c(cc2N1)OCCO3 (configuration not stated) | -17% | 16µM* | -13% | 0% | 25% | -11% | ? | -3% | -7% | -32%
COc1ccc(NC(=O)C(=O)NCCc2csc(-c3ccc(Cl)cc3)n2)cc1 | 4% | 2% | -2% | 13% | 6% | / | / | / | / | /
O=c1ccnc(Sc2ncccc2[N+](=O)[O-])[nH]1 | / | / | / | -10% | -1% | / | / | / | / | /
COc1ccc(Cl)cc1NC(=O)Nc1c[nH]c(=O)[nH]c1=O | 1% | -12% | 0% | -15% | 1% | / | / | / | / | /
CC(C)(C)n1nnnc1C(c1ccc(Cl)cc1)N(Cc1cccnc1)Cc1ccco1 (configuration not stated) | / | / | / | -11% | 15% | / | / | / | / | /
COc1cccc(Cn2c(=O)n(CC3CCC(C(=O)N4CCCCC4)CC3)c(=O)c3sccc32)c1 (configuration not stated) | ? | ? | -6% | 44% | 58% | / | / | / | / | /
Cc1cccc(-c2nnn3c2nc(NCCC(C)C)c2ccccc23)c1 | 8% | 13µM* | -2% | 17% | -3% | -2% | 0% | -1% | 16% | -1%
CC1=C(C(=O)Nc2cccc(F)c2)C2(CCCCC2)OC1=O | 1% | 4% | 0% | 17% | ? | / | / | / | / | /
Cc1cc(NCc2ccco2)nc2cc(O)ccc12 | / | / | / | -4% | -5% | / | / | / | / | /
Cc1cccc(N2CCN(S(=O)(=O)c3ccc4c(c3)CCCN4C(=O)C3CCC3)CC2)c1C | -19% | 16µM* | -10% | 3% | -1% | -8% | 3% | 9% | -16% | ?
CSc1nc2sc3c(c2c(=O)n1-c1ccc(C)cc1)CCCC3 | 20% | 14µM* | -1% | -14% | -7% | 4.8µM* | ? | 4% | 6% | ?
O=C(CSc1nc(-c2ccccc2)cn1-c1ccccc1)Nc1ccccc1 | -8% | -35% | -3% | 4% | 4% | / | / | / | / | /
